These results are taken from PubChem BioAssay (NCATS).

Records with an inconclusive call do not appear. The source made the active and inactive calls. The call rests on the fitted dose curve; in most records, active means well fitted curve in the direction sought with a large enough effect; inconclusive means small, poorly fitted or top-dose-only effect, or another doubt; inactive means no such curve, though single readings can be large; an effect the other way counts as inactive or inconclusive.

Assay [1] can be described thus: qHTS of pediatric cancer cell lines to identify multiple opportunities for drug repurposing: Primary screen for Rh30 cells (AID 1347107). Further: nearly all actives have a fitted effect of over 75% in size. A digest of the protocol: (§1)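 Viability after 48 h compound treatment at 37C, 500-1,000 cells/well, read as ATP luminescence with CellTiter-Glo. Primary screens used 11-point (MIPE, 0.78 nM-46 µM) or 8-point (NPC, 0.59 nM-46 µM) final concentrations; follow-up screens used 11-point dilutions.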

The nature of assay [2]: qHTS of pediatric cancer cell lines to identify multiple opportunities for drug repurposing: Primary screen for Rh41 cells (AID 1347108). Further: nearly all actives have a fitted effect of over 70% in size. The method, boiled down:
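Plated cells (500-1,000 per well, growth media) were allowed to settle for 5 hours, treated with compound dilutions for 48 hours, then lysed with CellTiter-Glo for 15 min at room temperature before luminescence reading.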

Assay [3] in a line: qHTS of pediatric cancer cell lines to identify multiple opportunities for drug repurposing: Primary screen for control Hh wild type fibroblast cells (AID 1347106). Further: nearly all actives have a fitted effect of over 55% in size. The method, boiled down: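 Cells (500-1,000/well) in growth media were settled 5 h at 37 degrees C, then given compounds for 48 h. Viability was read as CellTiter-Glo luminescence. Primary runs used MIPE at 11 points (0.78 nM-46 µM) and NPC at 8 points (0.59 nM-46 µM); follow-ups used 11 points.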

Assay [4] is described as follows: qHTS of pediatric cancer cell lines to identify multiple opportunities for drug repurposing: Confirmatory screen for A673 cells (AID 1347110). Further: nearly all actives have a fitted effect of over 65% in size. The method, boiled down: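 A673 cells at 500-1,000 cells/well were dosed 5 h after plating, in dilution series up to 46 uM final; primary runs used 8 or 11 points and confirmatory runs used 11 points. Viability was read by CellTiter-Glo luminescence after 48 h, against DMSO and 2.3 uM bortezomib controls.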

A short description of assay [5]: qHTS of pediatric cancer cell lines to identify multiple opportunities for drug repurposing: Confirmatory screen for BT-12 cells (AID 1347112). Further: nearly all actives have a fitted effect of over 55% in size. The method, boiled down:
as §1

Assay [6] in a line: qHTS of pediatric cancer cell lines to identify multiple opportunities for drug repurposing: Confirmatory screen for LAN-5 cells (AID 1347113). Further: nearly all actives have a fitted effect of over 65% in size. A digest of the protocol: as §1
On the technique in general: qHTS replaces the single test concentration by a dilution series.

Assay [7] in a line: qHTS of pediatric cancer cell lines to identify multiple opportunities for drug repurposing: Confirmatory screen for DAOY cells (AID 1347114). Further: nearly all actives have a fitted effect of over 65% in size. The method, boiled down:
(§2)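 Viability measured as metabolically active cells via CellTiter-Glo luminescence following 48 hours of compound exposure, 11-point dilutions in confirmatory testing. 500-1,000 cells/well plated 5 hours before dosing; controls were DMSO and 2.3 µM bortezomib.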

Assay [8] is described as follows: qHTS of pediatric cancer cell lines to identify multiple opportunities for drug repurposing: Confirmatory screen for BT-37 cells (AID 1347117). Further: nearly all actives have a fitted effect of over 55% in size. A digest of the protocol:
as §1

The nature of assay [9]: qHTS of pediatric cancer cell lines to identify multiple opportunities for drug repurposing: Confirmatory screen for control Hh wild type fibroblast cells (AID 1347121). Further: nearly all actives have a fitted effect of over 70% in size. The method, boiled down: as §1
Assay [10] is described as follows: qHTS of pediatric cancer cell lines to identify multiple opportunities for drug repurposing: Confirmatory screen for U-2 OS cells (AID 1347122). Further: nearly all actives have a fitted effect of over 65% in size. A digest of the protocol:
as §1

A short description of assay [11]: qHTS of pediatric cancer cell lines to identify multiple opportunities for drug repurposing: Confirmatory screen for Rh41 cells (AID 1347123). Further: nearly all actives have a fitted effect of over 60% in size. The method, boiled down: as §1
A short description of assay [12]: qHTS of pediatric cancer cell lines to identify multiple opportunities for drug repurposing: Confirmatory screen for Rh18 cells (AID 1347125). Further: nearly all actives have a fitted effect of over 55% in size. A digest of the protocol:
as §1

Assay [13] in a line: qHTS of pediatric cancer cell lines to identify multiple opportunities for drug repurposing: Confirmatory screen for NB1643 cells (AID 1347109). Further: nearly all actives have a fitted effect of over 45% in size. The method, boiled down:
as §1

Assay [14] in a line: qHTS of pediatric cancer cell lines to identify multiple opportunities for drug repurposing: Confirmatory screen for SK-N-MC cells (AID 1347111).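 Further: cells exposed to compound for 48 h before the readout; nearly all actives have a fitted effect of over 70% in size.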 The method, boiled down:
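SK-N-MC cells at 500-1,000 cells/well in growth media were pre-incubated 5 h, then exposed to compounds at 11-point dilutions for 48 h at 37 degrees C, 5% CO2. Viability was read as CellTiter-Glo luminescence.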

The nature of assay [15]: qHTS of pediatric cancer cell lines to identify multiple opportunities for drug repurposing: Confirmatory screen for NB-EBc1 cells (AID 1347115). Further: nearly all actives have a fitted effect of over 45% in size. The method, boiled down:
as §1

Assay [16] can be described thus: qHTS of pediatric cancer cell lines to identify multiple opportunities for drug repurposing: Confirmatory screen for SJ-GBM2 cells (AID 1347116). Further: nearly all actives have a fitted effect of over 60% in size. The method, boiled down: as §2
Assay [17] is described as follows: qHTS of pediatric cancer cell lines to identify multiple opportunities for drug repurposing: Confirmatory screen for TC32 cells (AID 1347118). Further: nearly all actives have a fitted effect of over 65% in size. The method, boiled down: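 Luminescent CellTiter-Glo read-out of metabolically active TC32 cells after 48 h compound exposure. Primary: MIPE 11-point, 0.78 nM–46 µM; NPC 8-point, 0.59 nM–46 µM. Confirmatory: 11-point dilutions.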

The nature of assay [18]: qHTS of pediatric cancer cell lines to identify multiple opportunities for drug repurposing: Confirmatory screen for MG 63 (6-TG R) cells (AID 1347119). Further: nearly all actives have a fitted effect of over 55% in size. The method, boiled down: as §1
Assay [19] can be described thus: qHTS of pediatric cancer cell lines to identify multiple opportunities for drug repurposing: Confirmatory screen for RD cells (AID 1347124). A digest of the protocol: as §1
A short description of assay [20]: qHTS of pediatric cancer cell lines to identify multiple opportunities for drug repurposing: Confirmatory screen for Rh30 cells (AID 1347126). Further: nearly all actives have a fitted effect of over 55% in size. A digest of the protocol: as §1
Potency means the concentration at half of the fitted maximal effect.

In the case of `Cc1ccc(S(=O)(=O)Nc2cc(Cl)ccc2C(=O)Nc2nc(-c3ccccc3)cs2)cc1`, the Potency result in [1] is “inactive”. Besides, the Potency in [2] was 18.7 µM (active).

As for `c1cc(-c2cnn3cc(-c4ccc(OCCN5CCCCC5)cc4)cnc23)ccn1`, the Potency is 18.7 µM (active) in [1] and 9.35 µM (active) in [2].

In the case of `Clc1cccc(-n2nnnc2NCc2ccccc2Oc2ccccn2)c1Cl`, in assay [1], the Potency entry is “inactive”.

With `Cn1cncc1[C@@](N)(c1ccc(Cl)cc1)c1ccc2c(c1)c(-c1cccc(Cl)c1)cc(=O)n2C`, the Potency in assay [1] and in assay [2] was 14.8 µM (active) in each case.

Take `CN(c1ncccc1CNc1nc(Nc2ccc3c(c2)CC(=O)N3)ncc1C(F)(F)F)S(C)(=O)=O`: the Potency in [3] was 20.9 µM (active); in assay [2] it was 9.35 µM (active); in [4] it was 3.69 µM (active); in [5] it was 13.1 µM (active); in [6], 4.65 µM (active); in assay [7], 6.57 µM (active). In addition, the Potency is 7.37 µM (active) in assay [8], 7.37 µM (active) in assay [10] and 3.69 µM (active) in assay [11]. Further, the Potency result in [9] and in [12] was “inactive” each time.

In the case of `CNc1nccc(-c2cccnc2Oc2cc(C(=O)Nc3cccc(C(F)(F)F)c3)ccc2C)n1`, the Potency entry in [1] is “inactive”.

Take `CCCn1c(=O)c2[nH]c(-c3cnn(Cc4cccc(C(F)(F)F)c4)c3)nc2n(CC)c1=O`: the Potency entry in assay [1] and in assay [2] was “inactive” each time.

Take `CC[C@@H]1C(=O)N(C)c2cnc(Nc3ccc(C(=O)NC4CCN(C)CC4)cc3OC)nc2N1C1CCCC1`: the Potency was 23.5 µM (active) in assay [3]; 3.29 µM (active) in assay [13]; 0.0369 µM (active) in assay [4]; 0.0465 µM (active) in assay [14]; 16.5 µM (active) in assay [5]; 5.22 µM (active) in assay [6]. Also, the Potency is 3.29 µM (active) in assay [15]; 1.04 µM (active) in [16]; 0.131 µM (active) in assay [8]; 0.0522 µM (active) in [17]; 0.0928 µM (active) in assay [18]; 18.5 µM (active) in assay [9]. The Potency in assay [19] is 0.0465 µM (active); in assay [12] it was 18.5 µM (active).

On to `Fc1cc(-c2cccc3ncc(-c4cnn(C5CCNCC5)c4)nc23)cc(F)c1CN1CCOCC1`, for which the Potency in assay [1] and in assay [2] was 23.5 µM (active) each time.

In the case of `COc1cc2c(Nc3ccc(NC(=O)c4ccccc4)cc3)ncnc2cc1OCCCN1CCOCC1`, the Potency result in [1] was “inactive”.

Consider `C1Cc2[nH]nc(-c3nn[nH]n3)c2C1`, for which the Potency result in assay [1] and in assay [2] was “inactive” in each case.

For `COc1ccc(C(=O)CC2(O)C(=O)Nc3c(Cl)ccc(Cl)c32)cc1` (stereo unspecified), the Potency result in assay [1] was “inactive”. In addition, the Potency in [2] was 3.72 µM (active).

As to `C[C@H]1C[C@@H]2[C@@H]([C@@H](O)C[C@@]3(C)[C@H]2CC[C@]3(O)C(=O)CO)[C@@]2(C)C=CC(=O)C=C12`, the Potency result in [1] and in assay [2] was “inactive” throughout.

As to `NCC(=O)Nc1ccc(-n2nc(C(F)(F)F)cc2-c2ccc3c(ccc4ccccc43)c2)cc1`, in assay [3], the Potency result was “inactive”. Moreover, the Potency in assay [4] was 11.7 µM (active); in assay [14] it was 0.329 µM (active); in assay [6], 2.93 µM (active); in assay [15] it was 7.37 µM (active); in assay [16], 3.29 µM (active); in [8], 2.93 µM (active). Also, the Potency in assay [17] is 1.47 µM (active); in [10], 0.0261 µM (active); in [11], 7.37 µM (active); in assay [19] it was 5.22 µM (active); in assay [12], 2.61 µM (active).

With `CS(=O)(=O)N1CCN(Cc2cc3nc(-c4cccc5[nH]ncc45)nc(N4CCOCC4)c3s2)CC1`, the Potency result in assay [3] was “inactive”. In addition, the Potency is 8.51 µM (active) in assay [13]; 3.39 µM (active) in [4]; 1.7 µM (active) in assay [14]; 1.91 µM (active) in assay [6]; 6.03 µM (active) in assay [15]; 21.4 µM (active) in assay [16]. The Potency in assay [8] was 15.1 µM (active); in assay [17], 1.35 µM (active); in assay [11], 0.851 µM (active); in [12], 1.07 µM (active); in assay [20], 1.07 µM (active).

Consider `Cc1c(NC(=O)OC[C@@H]2COCCN2)cn2ncnc(Nc3ccc4c(cnn4Cc4cccc(F)c4)c3)c12`, for which the Potency entry in assay [3], in assay [13], in assay [15], in assay [18], in assay [9] and in [19] was “inactive” each time. Moreover, the Potency in assay [4] was 18.5 µM (active); in [5], 26.1 µM (active); in assay [7], 20.8 µM (active); in assay [8], 18.5 µM (active); in assay [17], 26.1 µM (active); in assay [10], 20.8 µM (active). In [11], the Potency was 16.5 µM (active).

With `O=C(CCCCCCC(=O)Nc1ccc([C@H]2O[C@@H](CSc3nc(-c4ccccc4)c(-c4ccccc4)o3)C[C@@H](c3ccc(CO)cc3)O2)cc1)NO`, the Potency in assay [1] was 14.8 µM (active); in [2], 9.35 µM (active).

With `Cc1cnc(-c2cnc(NCCNc3ccc(C#N)cn3)nc2-c2ccc(Cl)cc2Cl)[nH]1`, the Potency entry in [3], in assay [5], in assay [6], in assay [16], in assay [8] and in assay [9] was “inactive” in each case. Besides, the Potency result in assay [10], in [19], in assay [12] and in assay [20] was “inactive” in each case. Moreover, the Potency in [14] was 11.7 µM (active); in [7], 16.5 µM (active); in [15] it was 14.7 µM (active); in assay [18], 0.737 µM (active).

Take `CN1CC[C@@H](c2c(O)cc(O)c3c(=O)cc(-c4ccccc4Cl)oc23)[C@@H](O)C1`: the Potency result in assay [1] and in assay [9] was “inactive” in each case. Further, the Potency was 0.296 µM (active) in assay [2]; 0.522 µM (active) in assay [4]; 0.414 µM (active) in [14]; 0.737 µM (active) in assay [5]; 0.465 µM (active) in [6]; 0.465 µM (active) in assay [7]. The Potency in assay [16] was 0.369 µM (active); in assay [8] it was 0.414 µM (active); in assay [10] it was 0.329 µM (active); in [11], 0.369 µM (active); in assay [19] it was 0.737 µM (active); in [12], 1.17 µM (active). Also, the Potency in assay [20] is 0.369 µM (active).

Take `Cc1cc(C(=O)N2CCN(c3cccc(Cl)c3)CC2)n(-c2ccccc2)n1`: the Potency entry in assay [1] and in assay [9] was “inactive” each time. For the same compound, the Potency in assay [2] was 2.35 µM (active); in [4] it was 2.33 µM (active); in [14], 2.61 µM (active); in [7], 0.928 µM (active); in assay [8], 5.22 µM (active); in [17], 2.61 µM (active). In addition, the figures for the Potency in assay [18] and in [10] were 1.65 µM (active) and 3.29 µM (active), respectively.

For `CC1=C(CO)C(=O)O[C@@H]([C@@H](C)[C@H]2CC[C@H]3[C@@H]4C[C@H]5O[C@]56[C@@H](O)C=CC(=O)[C@]6(C)[C@@H]4CC[C@]23C)C1`, the Potency in assay [1] was 2.35 µM (active); in assay [2] it was 1.18 µM (active); in assay [4], 18.5 µM (active); in [5], 10.4 µM (active). The Potency entry in assay [14], in assay [7], in [15], in assay [16], in [8] and in assay [17] was “inactive” each time. For the same compound, the Potency entry in assay [18], in assay [9], in assay [10] and in assay [11] was “inactive” throughout.
